The results in this text go back to PubChem BioAssay (NCI).

Test systems include NCI-H23 lung; NCI-H226 lung; NCI-H322M lung; HOP-62 NSCLC; NCI-H460 lung; HOP-92 NSCLC; NCI-H522 lung; A549/ATCC NSCLC; 786-0 renal; COLO 205 colon; DU-145 prostate; K-562 leukemia; MALME-3M melanoma; MDA-MB-231 breast; RXF 393 renal; SF-268 CNS; SF-295 CNS; SF-539 CNS; UACC-257 melanoma; M14 melanoma.
Assay in all cases: NCI-60 one-dose screen, 48 h (100 = growth as untreated, 0 = no growth, -100 = all killed)
Settings in all cases: 10 µM unless noted

This is part of a sample that, as a whole, favours compounds with a hit. Of some 83,000 tested, about 20% had one in any assay.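 Plates (96-well) were seeded with cells, treated with compound at one concentration, and incubated for 48 hours before percent growth was determined.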 Values without a mark were called inactive. Activity calls are given as the source filed them. The calls were made as follows: active = growth percent below 10; inactive = the rest.

Regarding `COc1cc2ncnc(Nc3ccc(S(=O)(=O)Nc4nccs4)cc3)c2cc1OCCCN1CCCC1`, the growth with NCI-H23 lung was 99.8%; in the test on NCI-H226 lung it was 105%; in the test on NCI-H322M lung, 103%; with HOP-62 NSCLC it was 103%; with NCI-H460 lung it was 107%; in the test with HOP-92 NSCLC it was 119%. The growth in the test on NCI-H522 lung is 94.1%; in the test on A549/ATCC NSCLC it was 102%; in the test on 786-0 renal, 105%; in the test with COLO 205 colon, 113%; in the test with DU-145 prostate it was 105%; in the test on K-562 leukemia, 84.2%. The growth with MALME-3M melanoma was 101%; with MDA-MB-231 breast it was 104%; in the test with RXF 393 renal, 99%; with SF-268 CNS it was 99.2%; in the test on SF-295 CNS, 106%; with SF-539 CNS, 101%. Further, the growth in the test on UACC-257 melanoma was 99.6%; with M14 melanoma it was 109%.
Regarding `Oc1nc(NCc2ccccc2)sc1/C=C1\C=Nc2ncccc21`, the growth with NCI-H23 lung is 51.9%; in the test on NCI-H226 lung, 62.3%; with NCI-H322M lung it was 61.9%; in the test with HOP-62 NSCLC, 56.1%; in the test with NCI-H460 lung it was 81.9%; with HOP-92 NSCLC, 28.8%. Also, the growth is 35.2% in the test with NCI-H522 lung; 76.9% with A549/ATCC NSCLC; 62.8% in the test with 786-0 renal; 34.2% with COLO 205 colon; 56.5% in the test with DU-145 prostate; 80.7% in the test with K-562 leukemia. In addition, the growth is 129% in the test on MALME-3M melanoma; 83.8% with MDA-MB-231 breast; -14.1% (active) with RXF 393 renal; 52.3% in the test on SF-268 CNS; 73.7% in the test on SF-295 CNS; 23.3% with SF-539 CNS. Besides, the growth in the test on UACC-257 melanoma was 71.3%; in the test on M14 melanoma, 80.1%.
As to `COc1ccc(C2CC(c3ccccc3)=NN2C(=O)c2cc(OC)c(OC)c(OC)c2)cc1O` (stereo not given), the growth was 35.6% in the test on NCI-H23 lung; 27.4% with NCI-H226 lung; 57.5% in the test with NCI-H322M lung; 49.4% with HOP-62 NSCLC; 6.52% (active) in the test with NCI-H460 lung; 28% in the test on HOP-92 NSCLC. The growth was -3.83% (active) in the test with NCI-H522 lung; 29.5% with A549/ATCC NSCLC; 20.4% in the test with 786-0 renal; 71% in the test with COLO 205 colon; 25.8% with DU-145 prostate; 14.1% in the test on K-562 leukemia. Also, the growth is 81.8% with MALME-3M melanoma; 8.45% (active) with MDA-MB-231 breast; -9.96% (active) in the test with RXF 393 renal; 49.9% with SF-268 CNS; 5.83% (active) in the test on SF-295 CNS; -15.7% (active) with SF-539 CNS. Further, the growth with UACC-257 melanoma was 66.2%; in the test on M14 melanoma, 13.4%.
Turning to `COc1cc2c(c(OC)c1OC)CCC(c1cccc(C(=O)Nc3ccc(Br)cc3)c1)O2` (stereo not given), the growth with NCI-H23 lung was 75.8%; in the test with NCI-H226 lung it was 62.7%; in the test on NCI-H322M lung, 50%; in the test with HOP-62 NSCLC it was 82%; in the test with NCI-H460 lung, 84%; with HOP-92 NSCLC, 17%. In addition, the growth with NCI-H522 lung is 48.8%; in the test with A549/ATCC NSCLC, 64.2%; in the test on 786-0 renal it was 84.1%; with COLO 205 colon it was 76.5%; in the test on DU-145 prostate, 71%; with K-562 leukemia it was 40.4%. The growth was 72.3% in the test on MALME-3M melanoma; 17% with MDA-MB-231 breast; 75% in the test on RXF 393 renal; 76.6% with SF-268 CNS; 56.5% in the test on SF-295 CNS; 76.6% with SF-539 CNS. Further, the values for the growth in the test on UACC-257 melanoma and in the test on M14 melanoma were 75.6% and 70.5%, respectively.
Consider `O=S(=O)(Nc1cc(Sc2nc3ccccc3s2)c(O)c2ccccc12)c1ccc2ccccc2c1`, for which the growth in the test on NCI-H23 lung is 76.3%; in the test on NCI-H226 lung it was 94.1%; in the test with NCI-H322M lung, 94.9%; with HOP-62 NSCLC, 102%; with NCI-H460 lung, 99.7%; in the test with HOP-92 NSCLC it was 109%. Besides, the growth in the test with NCI-H522 lung was 83%; with A549/ATCC NSCLC, 99.9%; with 786-0 renal, 111%; in the test on COLO 205 colon, 101%; with DU-145 prostate it was 101%; in the test on K-562 leukemia, -35.7% (active). The growth was 102% in the test on MALME-3M melanoma; 71.1% in the test on MDA-MB-231 breast; 104% in the test with RXF 393 renal; 95.4% with SF-268 CNS; 87.7% in the test on SF-295 CNS; 106% in the test with SF-539 CNS. Further, the figures for the growth with UACC-257 melanoma and in the test on M14 melanoma were 99.8% and 109%, respectively.
For the compound `O=C1/C(=C/c2cccc(Br)c2)COc2ccc(O)cc21`, the growth in the test on NCI-H23 lung was 74.8%; in the test with NCI-H226 lung, 101%; in the test on NCI-H322M lung it was 97.4%; in the test on HOP-62 NSCLC it was 86.6%; with NCI-H460 lung it was 92.2%; with HOP-92 NSCLC, 46%. The growth is 18.9% in the test with NCI-H522 lung; 66.2% in the test on A549/ATCC NSCLC; 50% in the test on 786-0 renal; 84.5% in the test with COLO 205 colon; 69.7% in the test with DU-145 prostate; 2.93% (active) with K-562 leukemia. Also, the growth in the test on MALME-3M melanoma is 78.9%; with MDA-MB-231 breast, 27.9%; in the test with RXF 393 renal it was 70.6%; in the test on SF-268 CNS, 67.6%; in the test with SF-295 CNS, 100%; in the test on SF-539 CNS it was 69.3%. For the same compound, the growth is 99.9% in the test with UACC-257 melanoma and 76.5% in the test with M14 melanoma.
Consider `CC(=O)c1c(Nc2cccc(F)c2)[nH]c2c(Cl)cc(Cl)c(Cl)c2c1=O`, for which the growth is 3.83% (active) with NCI-H23 lung; -4.3% (active) with NCI-H226 lung; 9.02% (active) with NCI-H322M lung; -10.1% (active) in the test with HOP-62 NSCLC; 3.6% (active) with NCI-H460 lung; -14.2% (active) in the test on HOP-92 NSCLC. Besides, the growth is -8.41% (active) with NCI-H522 lung; 4.98% (active) in the test on A549/ATCC NSCLC; 12.2% with 786-0 renal; -63.4% (active) in the test on COLO 205 colon; 25.2% in the test with DU-145 prostate; 7.81% (active) with K-562 leukemia. Further, the growth in the test on MALME-3M melanoma is -18.6% (active); in the test with MDA-MB-231 breast, -3.57% (active); in the test on RXF 393 renal, 4.14% (active); with SF-268 CNS, 19.2%; with SF-295 CNS, -28.4% (active); with SF-539 CNS, 4.02% (active). Further, the growth in the test with UACC-257 melanoma is -14.2% (active); in the test with M14 melanoma, 6.55% (active).
With `CCOC(=O)CC[C@H](NC(=O)c1ccc(N(C)Cc2cnc3nc(N)nc(N)c3n2)c2ccccc12)C(=O)OCC`, the growth in the test with NCI-H23 lung was 25.5%; in the test on NCI-H226 lung it was 72.6%; with NCI-H322M lung, 46.3%; in the test with HOP-62 NSCLC, 29.4%; in the test with NCI-H460 lung, 13.8%; with HOP-92 NSCLC, 51.7%. Also, the growth in the test on NCI-H522 lung was 22.4%; in the test on A549/ATCC NSCLC, 9.28% (active); in the test with 786-0 renal, 27.5%; in the test with COLO 205 colon, 36.9%; with DU-145 prostate, 28.3%; in the test on K-562 leukemia it was 18.8%. The growth was 62.1% in the test with MALME-3M melanoma; 59.4% with MDA-MB-231 breast; 48.7% with RXF 393 renal; 32.9% in the test on SF-268 CNS; 24.3% with SF-295 CNS; 26.1% in the test on SF-539 CNS. The values for the growth in the test on UACC-257 melanoma and in the test on M14 melanoma were 25.3% and 23%, respectively.
